# SNCA expr inhib: reduces expression of the alpha-synuclein gene; HEK-293 SNCA-luciferase knock-in, luminescence, 24 h; Potency, µM (top dose mostly 57.2 µM), without a hit: at the highest dose activity change, negative = inhibition, actives largely listed as inhibitors; 140,000 compounds, 0.17% hits; AID 1671194;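 also: plate controls were DMSO cells for no effect and cell-free wells for full effect; nearly all actives have a fitted effect of over 45% in size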
# Luciferase inh: blocks purified firefly luciferase enzyme activity. AID 1347043. 76,000 compounds, 2.5% hits. purified P. pyralis luciferase, luminescence, biochemical. Potency, µM (titrated, usually from 115 µM), usual class: inhibitors; also: nearly all actives have a fitted effect of over 65% in size
# Target sequence (P08659 whole entry, looked up): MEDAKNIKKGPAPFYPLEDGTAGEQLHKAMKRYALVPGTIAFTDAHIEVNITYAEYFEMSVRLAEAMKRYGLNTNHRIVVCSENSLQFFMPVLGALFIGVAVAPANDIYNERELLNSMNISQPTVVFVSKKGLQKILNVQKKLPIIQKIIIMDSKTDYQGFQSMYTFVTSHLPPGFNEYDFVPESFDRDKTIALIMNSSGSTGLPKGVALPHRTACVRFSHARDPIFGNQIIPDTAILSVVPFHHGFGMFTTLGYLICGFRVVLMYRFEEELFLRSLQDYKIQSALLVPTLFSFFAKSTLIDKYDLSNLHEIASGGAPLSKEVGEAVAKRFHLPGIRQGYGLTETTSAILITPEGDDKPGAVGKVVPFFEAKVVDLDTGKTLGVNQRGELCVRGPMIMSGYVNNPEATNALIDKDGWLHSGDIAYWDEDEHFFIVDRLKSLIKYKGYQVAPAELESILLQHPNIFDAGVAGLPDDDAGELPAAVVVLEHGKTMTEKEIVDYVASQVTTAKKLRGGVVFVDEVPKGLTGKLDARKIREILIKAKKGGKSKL
#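 Inhibitors were tested against purified firefly luciferase in a biochemical, low-substrate format (both substrates at 10uM) and luminescence measured with a CCD imager.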
# HEK293 viab: cell viability loss counter-screen. HEK-293-SNCA-luc viability, GF-AFC fluorescence, 24 h. Potency, µM (highest dose often 57.1 µM), for inactives: at the highest dose activity change, negative = cytotoxicity, most hits filed as cytotoxic. 150,000 compounds, 0.12% hits. AID 1671193;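 also: 0% = DMSO-treated cells and -100% = medium-only wells without cells; nearly all actives have a fitted effect of over 30% in size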
#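 HEK-293-SNCA-luc cells (1500/well) plated 24 h, then exposed 24 h to a dilution series; GF-AFC added 30 min at 37C, fluorescence 405/540 nm; normalised to medium-only and DMSO wells, Hill fit.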
# HEK cytotox: cytotoxic compounds in HEK 293 cells. HEK 293 viability, ATP luminescence (CellTiter-Glo), 48-72 h. Potency, µM (highest dose often 115 µM), inactives show top-dose activity change, negative = cytotoxicity, actives largely listed as inhibitors. 94,000 compounds, 6.6% hits; also: nearly all actives have a fitted effect of over 60% in size
#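 250 HEK 293 cells/well; compound by pintool; incubated 48 or 72 hr at 37 degree Celsius; CellTiter-Glo added, 10 min RT, luminescence imaged.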
# 3T3 cytotox: NIH 3T3 cell cytotoxicity; AID 1345082; Potency, µM (series often up to 96.7 µM), for the others: top-dose activity change, negative = cytotoxicity, actives largely listed as inhibitors; 94,000 compounds, 4.3% hits; NIH 3T3 viability, CellTiter-Glo ATP luminescence, 48-72 h; also: nearly all actives have a fitted effect of over 55% in size
#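 First NIH 3T3 cells are plated at 400 cells/well; next compound is pinned in; then plates incubate 48 or 72 hr at 37 °C; finally CellTiter-Glo is added and luminescence read after 10 min.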
# hNpr1 antagonist: antagonists of human natriuretic peptide receptor Npr1 | HEK293 hNpr1 GloSensor cGMP, ANP-stimulated luminescence | Potency, µM (titrated, usually from 46.3 µM), for inactives: at the highest dose activity change, negative = inhibition, hits mostly inhibitors | AID 1347048 | P16066 | 76,000 compounds, 1.6% hits; calls by dose curve; also: nearly all actives have a fitted effect of over 60% in size
#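 HEK293 cells stably expressing human Npr1 and cGMP GloSensor pGS-40F, loaded 2 h with 2% GloSensor reagent, given compound 30 min at room temperature. Luminescence read before and 20 min after 0.1 nM hNppA.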
# * hit, by the source's call; i = inactive; ? = inconclusive; nt = not tested or not shown; [ ] = another dose, or the depositor's remark. Sampled rows, rich in hits. Any-hit rate of the full collection: about 7.4%. Unless noted, calls follow the shape of the dose curve; as a rule, active = well fitted curve in the direction sought with a large enough effect; inconclusive = small, poorly fitted or top-dose-only effect, or another doubt; inactive = no such curve, though single readings can be large; an effect the other way counts as inactive or inconclusive. Unless noted, % is scaled to controls: 0 for no effect and ±100 for the full control effect; potency is read from the fitted curve at half-maximal effect.
SMILES,SNCA expr inhib,Luciferase inh,HEK293 viab,HEK cytotox,3T3 cytotox,hNpr1 antagonist
CCC(CC)c1cc([C@H]2CN3CC[C@H]2C[C@@H]3CNC(=O)c2cccs2)nc(-c2ccncc2)n1,-27.2%,i,?,?,22.4µM*,?
COc1cc2c(cc1OC1CCCC1)NC(=O)C21CCN(Cc2ccccc2)CC1,-22.7%[87.6 µM],i,-26.1%[87.6 µM],?,89.1µM*,-14.4%[70.6 µM]
COc1cc2c(cc1OC1CCCC1)NC(=O)C21CCN(c2cnccn2)CC1,?,i,-3.1%[87.6 µM],89.1µM*,?,-16.2%[70.6 µM]
COc1cc2c(cc1OC1CCCC1)NC(=O)C21CCN(c2ncc(C(C)C)cn2)CC1,?,i,-5.9%[87.6 µM],?,?,-1.9%[70.6 µM]
CCc1cnc(N2CCC3(CC2)C(=O)Nc2cc(Oc4ccccc4)c(OC)cc23)nc1,?,i,-13.4%[87.6 µM],44.7µM*,39.8µM*,-16.1%[70.6 µM]
Cc1nc(-c2ccccc2)cc([C@H]2CN3CC[C@H]2C[C@@H]3CNS(=O)(=O)Cc2ccccc2)n1,2.2%,i,-4.2%,79.4µM*,79.4µM*,-0.9%
CCCN(CCC)[C@@H]1CCc2ccc3[nH]c(C#N)cc3c2C1,nt,nt,-30.7%,nt,nt,nt
COc1cc2c(cc1OCc1ccccc1)N([S+](=O)([O-])c1cccc3cccnc13)CC21CCN(C)CC1,?,i,?,25.1µM*,17.8µM*,-15.6%
COCC(=O)NC[C@H]1C[C@@H]2CCN1C[C@@H]2c1cc(-c2ccccc2)nc(C)n1,-0.4%[87.6 µM],i,-1.1%[87.6 µM],-27.8%[172 µM],?,2.8%[70.6 µM]
C[C@]12CC[C@H](O)C[C@@H]1CC[C@@H]1[C@@H]2CC[C@]2(C)[C@@H](C3=CC(=O)OC3)CC[C@]12O,nt,nt,-36.8%,nt,nt,nt
CCC(CC)c1cc([C@H]2CN3CC[C@H]2C[C@@H]3CNC(=O)Cc2cccs2)nc(-c2ccncc2)n1,-17.8%,i,-18.8%,39.8µM*,28.2µM*,?
COc1cc2c(cc1OCc1ccccc1)N(C(=O)CC1CC1)CC21CCN(C)CC1,3.4%[87.6 µM],i,-16.7%[87.6 µM],112µM*,79.4µM*,12.2%[70.6 µM]
CC(=O)OC1CC(O)C2(C)C(CC(OC(C)=O)C3(C)C2CCC2(C)C(c4ccoc4)C(=O)C4OC423)C1(C)C (stereo not drawn),nt,nt,-16.4%[23.9 µM],nt,nt,nt
CCC(CC)c1cc([C@H]2CN3CC[C@H]2C[C@@H]3COC(=O)Nc2ccccc2)nc(-c2ccncc2)n1,7.4%,i,3.5%,-14.5%,-17.7%,-1.8%
CCC(CC)c1cc([C@H]2CN3CC[C@H]2C[C@@H]3CNC2CCN(C(C)=O)CC2)nc(-c2ccncc2)n1,-0.7%,i,-2.5%,79.4µM*,?,-8.2%
Cn1nc(-c2ccccc2)cc1[C@H]1CN2CC[C@H]1C[C@@H]2CNC(=O)c1cccs1,-17.6%[87.6 µM],i,-1.3%[87.6 µM],?,?,3.5%[70.6 µM]
CCC(CC)c1cc([C@H]2CN3CC[C@H]2C[C@@H]3CNC(=O)c2ccc(C)cc2)nc(-c2ccncc2)n1,5.2%,i,-0.6%,44.7µM*,?,-12.5%
CCC(CC)c1cc([C@H]2CN3CC[C@H]2C[C@@H]3CO)nc(-c2ccncc2)n1,3.4%[87.6 µM],i,-9.9%[87.6 µM],112µM*,112µM*,-27.6%[70.6 µM]
COc1cc2c(cc1OC1CCCC1)NC(=O)C21CCN(c2nc(C)cc(C)n2)CC1,?,i,-12.2%[87.6 µM],89.1µM*,?,-7.8%[70.6 µM]
CCc1cnc(N2CCC3(CC2)C(=O)Nc2cc(OC4CCCC4)c(OC)cc23)nc1,-19.3%[87.6 µM],i,7.6%[87.6 µM],79.4µM*,?,-0.8%[70.6 µM]
Cc1sc2c(c1C)C(c1ccc(Cl)cc1)=NC(CC(=O)OC(C)(C)C)c1nnc(C)n1-2 (stereo not drawn),nt,nt,-33.2%,nt,nt,nt
CCCCOC(=O)N1C[C@H](C(=O)OCC)[C@H]2c3ccccc3N(CC3CC3)C(=O)[C@]21C,16.0%[25.6 µM],nt,8.0%[23.9 µM],?,?,nt
COc1ccccc1CC(=O)N1CC2(CCN(C)CC2)c2cc(OC)c(OCc3ccccc3)cc21,0.3%,i,-6.2%,?,31.6µM*,5.2%
Cc1nc(-c2cccs2)cc([C@H]2CN3CC[C@H]2C[C@@H]3CNC(=O)CSCC(=O)O)n1,13.4%,i,3.8%,-2.2%,1.5%,7.3%
COc1cc2c(cc1OCc1ccccc1)N(C(=O)CC(C)C)CC21CCN(C)CC1,3.4%[87.6 µM],i,-16.3%[87.6 µM],100µM*,50.1µM*,4.0%[70.6 µM]
SMILES,SNCA expr inhib,Luciferase inh,HEK293 viab,HEK cytotox,3T3 cytotox,hNpr1 antagonist
Cc1[nH]c2ccc(Cl)cc2c1CCN(C)C,nt,nt,1.6%,nt,nt,nt
CCOC(=O)[C@H]1CN(C(=O)c2cccs2)[C@]2(C)C(=O)N(CC3CC3)c3ccccc3[C@H]12,-10.8%[25.6 µM],nt,-6.1%[23.9 µM],?,?,nt
CCC(CC)c1cc([C@H]2CN3CC[C@H]2C[C@@H]3CNC(=O)Nc2cccc(C#N)c2)nc(-c2ccncc2)n1,6.6%,i,-11.9%,?,79.4µM*,-16.3%
CCOC(=O)[C@@H]1[C@H]2c3ccccc3N(CCOC)C(=O)[C@H]2N(C(=O)OCC)[C@@H]1c1ccccc1,nt,nt,nt,?,-27.3%,nt
C=C[C@H]1CN2CC[C@H]1C[C@@H]2CNC(=O)c1ccc(N(C)C)cc1,-20.0%[87.6 µM],i,0.7%[87.6 µM],?,-21.4%[174 µM],6.5%[70.6 µM]
COc1cc2c(cc1OC1CCCC1)NC(=O)C21CCN(C(=O)Cc2ccccc2)CC1,-16.0%[87.6 µM],i,-11.9%[87.6 µM],79.4µM*,89.1µM*,?
COc1cc2c(cc1OC1CCCC1)NC(=O)C21CCN(c2ncccn2)CC1,10.6%[87.6 µM],i,-15.0%[87.6 µM],100µM*,?,0.4%[70.6 µM]
Cc1cc(C(F)(F)F)nn1CC(=O)N1[C@H]2CC[C@@H]1c1cnc(-c3ccc(F)cc3)nc1C2,5.5%,i,2.5%,-6.1%,-20.4%,-3.1%
COc1cc2c(cc1OCc1ccccc1)N(C(=O)[C@@H]1CCCO1)CC21CCN(C)CC1,-23.9%[87.6 µM],i,-4.3%[87.6 µM],-16.7%[172 µM],?,5.2%[70.6 µM]
CCC(CC)c1cc([C@H]2CN3CC[C@H]2C[C@@H]3CNC(=O)c2ccc(N(C)C)cc2)nc(-c2ccncc2)n1,-21.8%,i,?,20µM*,?,-21.7%
Cc1nc(-c2ccccc2)cc([C@H]2CN3CC[C@H]2C[C@@H]3CNC(=O)c2cccs2)n1,-18.4%[87.6 µM],i,?,70.8µM*,?,-3.0%[70.6 µM]
COc1cc2c(cc1OC1CCCC1)NC(=O)C21CCN(c2ncc(F)cn2)CC1,-13.2%[87.6 µM],i,-9.3%[87.6 µM],89.1µM*,89.1µM*,-4.8%[70.6 µM]
CCC(CC)c1cc([C@H]2CN3CC[C@H]2C[C@@H]3CNC(=O)c2ccco2)nc(-c2ccncc2)n1,-13.3%,i,6.3%,-3.5%,-10.2%,-1.9%
COc1ccc(-c2cc([C@H]3CN4CC[C@H]3C[C@@H]4CNC(=O)c3cccs3)n(C)n2)cc1,2.1%,i,-4.2%,?,?,1.3%

# High-throughput results as filed in PubChem BioAssay.
